Assay [1] can be described thus: resazurin metabolic signal in HepG2 cells – cell-based, resazurin fluorescence, 24 h, PK04 Diversity Set, profiling panel (AID 1172). The settings on record: HepG2 viability, higher = more signal. (In general: The colour change of resazurin is a common sign of viable cells or microbes.)
The nature of assay [2]: budding yeast growth changes without added modifier – OD600, strain BY4716, 24 h, basal condition, primary screen (AID 1173). The settings on record: S. cerevisiae BY4716 growth, OD600, 24 h; higher = more signal, called active from +8 up or from −8 down.
The nature of assay [3]: viability profiling in MM1S myeloma cells – cell-based, resazurin fluorescence, basal, 24 h, PK04 Diversity Set, profiling panel (AID 1174).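 Further: MM1S multiple myeloma cell line.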 The settings on record: higher = more signal, called active from +8 up or from −8 down.
In assay [4] the target is Dihydroorotate dehydrogenase (quinone), mitochondrial (Plasmodium falciparum (isolate 3D7)) (UniProt Q08210). In words: inhibition of P. falciparum DHODH – biochemical, C-terminal His tag, absorbance 600 nm, primary screen (AID 1175).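 Further: recombinant parasite enzyme with a five histidine tag at its C terminus.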 The note with it: PfDHODH enzyme, DCIP absorbance 600 nm; higher = more signal, called active from +8 up or from −8 down.
The nature of assay [5]: inhibition of PAO1 biofilm formation – strain PAO1, LB-PBS medium, absorbance 600 nm, primary screen (AID 1176). The note with it: P. aeruginosa PAO1 growth/biofilm, A600, 12 h; higher = more signal.
Assay [6] can be described thus: growth modulation of vineyard yeast isolate – strain RM11-1a, OD600, basal, 24 h, primary screen (AID 1177).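 Further: cultures grown under basal conditions with no added stressor.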 The settings on record: S. cerevisiae RM11-1a growth, OD600, 24 h; higher = more signal, called active from +8 up or from −8 down.
Assay [7] in a line: growth of efflux-deficient E. coli DRC39 – strain DRC39, OD650, 24 h, E. coli filamentation inducers, primary screen (AID 1178).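 Further: growth measured as culture turbidity by optical density at 650 nm.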 The settings on record: E. coli DRC39 acrAB, higher = more signal, called active from +8 up or from −8 down.
The nature of assay [8]: growth of efflux-deficient E. coli DRC39 – strain DRC39, OD650, 48 h, E. coli filamentation inducers, primary screen (AID 1179).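 Further: screen aims at cell division blockers that make cells filament.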 The settings on record: E. coli DRC39 delta-acrAB growth, higher = more signal, called active from +8 up or from −8 down.
Assay [9] is described as follows: viability profiling in RPMI8226 myeloma cells – cell-based, resazurin fluorescence, basal, 24 h, PK04 Diversity Set, profiling panel (AID 1180).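 Further: RPMI8826 multiple myeloma cell line at 5000 cells per well.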 The note with it: higher = more signal.
Assay [10] addresses E3 ubiquitin-protein ligase XIAP (Homo sapiens) (UniProt P98170). In words: small molecules binding XIAP protein – biophysical, small-molecule microarray, fluorescence 635 nm, primary screen (AID 1181).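 Further: score merges 667 nm emission and signal to noise over triplicate slides.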 The note with it: higher = more signal.
Assay [11] has as its system XIP peptide (Xip251-270) binding. In words: XIP fragment 251-270 binding compounds – biochemical, small-molecule microarray, fluorescence 635/667 nm, 0.1 µg/mL protein, primary screen (AID 1182). The settings on record: fluorescent protein binding, 635 nm, higher = more signal, called active from +8 up or from −8 down.
For assay [12], the system named is XIP peptide (Xip251-270). In words: compounds binding XIP fragment 251-270 – biochemical, small-molecule microarray, fluorescence 635/667 nm, 0.5 µg/mL protein, primary screen (AID 1183). The settings on record: fluorescence 635 nm, higher = more signal.
Assay [13] can be described thus: blood-stage malaria parasite viability loss – strain 3D7, DAPI fluorescence, 100 nL, primary screen (AID 1184).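 Further: parasites grown inside human red blood cells in medium with human serum.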 The settings on record: P. falciparum 3D7 growth, 3 d, higher = more signal.
In assay [14] the target is Homeobox protein Hox-A13 (Mus musculus) (UniProt Q62424). The experiment in a line: disruptors of Hoxa13 oligonucleotide interaction – biochemical, fluorescence polarization, labeled oligonucleotide, primary screen (AID 1185). The settings on record: Hoxa13:DNA binding, 15 min, higher = more signal, called active from +8 up or from −8 down. Background: Fluorescence polarisation rises when a labelled molecule tumbles more slowly, as on binding a larger partner.

Assay [15] can be described thus: blockers of DNA damage checkpoint Chk1 activation – imaging, HeLa, hydroxyurea, phospho-Chk1 antibody, percent positive cells, primary screen (AID 1186). The settings on record: hydroxyurea-induced phospho-Chk1 immunofluorescence imaging, higher = more signal.
Assay [16] can be described thus: blockers of DNA damage checkpoint Chk1 activation – imaging, HeLa, hydroxyurea, phospho-Chk1 nuclear intensity, primary screen (AID 1187). The note with it: hydroxyurea-induced phospho-Chk1 immunofluorescence imaging, higher = more signal.

The source made the active and inactive calls. Unless noted, how the calls were made is not given here.

Chain of Homeobox protein Hox-A13 (Mus musculus) (Q62424 whole entry, looked up): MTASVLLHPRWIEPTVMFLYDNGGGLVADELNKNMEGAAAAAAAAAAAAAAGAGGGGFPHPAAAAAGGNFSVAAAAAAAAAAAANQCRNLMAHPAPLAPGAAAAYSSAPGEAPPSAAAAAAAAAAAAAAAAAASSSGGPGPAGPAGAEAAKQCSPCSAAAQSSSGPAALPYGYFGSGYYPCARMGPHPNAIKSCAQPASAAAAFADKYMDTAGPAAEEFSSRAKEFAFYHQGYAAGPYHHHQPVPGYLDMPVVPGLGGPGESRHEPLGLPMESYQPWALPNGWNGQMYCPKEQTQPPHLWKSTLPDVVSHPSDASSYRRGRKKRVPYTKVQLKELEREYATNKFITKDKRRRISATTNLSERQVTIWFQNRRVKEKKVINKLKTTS
Chain of Dihydroorotate dehydrogenase (quinone), mitochondrial (Plasmodium falciparum (isolate 3D7)) (Q08210 whole entry, looked up): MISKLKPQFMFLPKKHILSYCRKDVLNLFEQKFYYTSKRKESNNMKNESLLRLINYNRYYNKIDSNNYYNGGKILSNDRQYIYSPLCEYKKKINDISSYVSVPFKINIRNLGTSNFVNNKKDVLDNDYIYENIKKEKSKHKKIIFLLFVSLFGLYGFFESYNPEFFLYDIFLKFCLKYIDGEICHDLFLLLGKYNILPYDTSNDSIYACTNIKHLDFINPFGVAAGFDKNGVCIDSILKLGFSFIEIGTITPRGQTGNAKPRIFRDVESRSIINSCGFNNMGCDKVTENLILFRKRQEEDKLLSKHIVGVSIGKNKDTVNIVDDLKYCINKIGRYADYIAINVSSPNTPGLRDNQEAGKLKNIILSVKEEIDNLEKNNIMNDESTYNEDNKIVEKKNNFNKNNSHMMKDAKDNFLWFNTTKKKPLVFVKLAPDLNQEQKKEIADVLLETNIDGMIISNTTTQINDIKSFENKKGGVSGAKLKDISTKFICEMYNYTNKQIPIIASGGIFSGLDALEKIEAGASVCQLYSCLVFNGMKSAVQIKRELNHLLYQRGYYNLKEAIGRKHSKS
Chain of E3 ubiquitin-protein ligase XIAP (Homo sapiens) (P98170 whole entry, looked up, the tested form may be a part): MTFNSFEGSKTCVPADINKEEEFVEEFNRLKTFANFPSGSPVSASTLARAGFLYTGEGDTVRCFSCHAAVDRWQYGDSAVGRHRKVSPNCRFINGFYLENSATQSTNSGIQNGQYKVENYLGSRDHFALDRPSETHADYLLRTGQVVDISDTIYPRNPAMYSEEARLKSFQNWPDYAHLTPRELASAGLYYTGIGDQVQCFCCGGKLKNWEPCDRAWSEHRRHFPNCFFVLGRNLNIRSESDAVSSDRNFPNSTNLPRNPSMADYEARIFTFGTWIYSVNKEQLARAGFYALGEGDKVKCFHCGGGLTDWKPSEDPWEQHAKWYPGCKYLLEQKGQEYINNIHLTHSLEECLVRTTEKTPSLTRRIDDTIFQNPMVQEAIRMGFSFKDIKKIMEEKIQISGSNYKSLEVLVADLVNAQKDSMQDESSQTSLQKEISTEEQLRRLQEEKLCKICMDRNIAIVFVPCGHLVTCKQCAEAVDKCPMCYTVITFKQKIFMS

For the molecule `COc1ccc([Si](C)(C)[C@H]2[C@H](CC(=O)N3CCC[C@H]3CO)O[C@@]3(C(=O)N(Cc4ccc(N5CCC5=O)cc4)c4ccccc43)[C@@H]2C)cc1`, the z-score was -1.39 in [1]; -0.942 (inactive) in assay [2]; -1.7 (inactive) in assay [3]; 1 (inactive) in assay [5]; 0.194 (inactive) in assay [6]; -1.17 (inactive) in assay [7]. Also, the z-score in assay [8] was -1.29 (inactive); in [9], -0.944; in assay [13] it was -0.986; in assay [14], -3.74 (inactive); in assay [15], 0.312 (inactive); in assay [16], -0.36 (inactive). Besides, the composite z-score in assay [4] is -5.46 (inactive); in [10], -0.0339; in [11], 1.18 (inactive); in assay [12] it was 0.709.

In the case of `C=CCC(OC(C)=O)[C@@H]1[C@@H](N(Cc2ccc(-c3ccccc3)cc2)C(=O)c2ccc(C)cc2)c2cc(OCCCO)ccc2N1C(=O)Cc1ccc2ccccc2c1` (some centres undefined), the z-score in assay [1] was 1.03; in [2], -0.516 (inactive); in assay [3], 1.38 (inactive); in assay [5], 0.219 (inactive); in assay [6] it was -1.72 (inactive); in [7] it was 1.64 (inactive). Moreover, the z-score in assay [8] is 1.93 (inactive); in assay [9] it was 1.22; in assay [13] it was -0.481; in assay [14] it was -1.28 (inactive); in assay [15], -0.816 (inactive); in assay [16], -0.488 (inactive). In addition, the composite z-score in assay [4] is -1 (inactive); in assay [10], -0.02; in [11] it was 0.254 (inactive); in [12], 0.0529.

Regarding `O=C1O[C@H](c2ccccc2)[C@H](c2ccccc2)N2[C@H]1[C@@H](C(=O)O)[C@]1(C(=O)Nc3ccc(C#CC4(O)CCCCCC4)cc31)[C@H]2c1ccc(O)cc1`, the z-score in [1] was 0.934; in assay [2], -1.83 (inactive); in assay [3] it was 1.36 (inactive); in assay [5], 0.734 (inactive); in assay [6] it was -0.692 (inactive); in [7], 0.451 (inactive). Besides, the z-score in assay [8] was -0.679 (inactive); in assay [9], -0.0544; in assay [13], 0.361; in [14], -6.61 (inactive); in assay [15], -0.308 (inactive); in assay [16], -0.307 (inactive). Besides, the composite z-score in assay [4] was -3.2 (inactive); in assay [10], -0.248; in assay [11], -0.203 (inactive); in assay [12], 0.194.

Take `[N-]=[N+]=NCc1ccccc1[C@@H]1OC(c2ccc(OCCCO)cc2)=N[C@]1(Cc1ccccc1)C(=O)NCCN1CCOCC1`: the z-score in [1] was -0.195; in assay [2], -0.559 (inactive); in assay [3], 0.162 (inactive); in assay [5] it was -0.279 (inactive); in assay [6] it was 1.89 (inactive); in [7], 2.23 (inactive). In addition, the z-score is 0.528 (inactive) in assay [8]; -0.0015 in assay [9]; -2.2 in [13]; -1.66 (inactive) in [14]; -0.294 (inactive) in assay [15]; -0.108 (inactive) in [16]. For the same molecule, the composite z-score in assay [4] was 1.16 (inactive); in assay [10], -0.0125; in [11] it was -0.256 (inactive); in assay [12], 0.77.

On to `COc1ccc(NC(=O)O[C@H]2[C@@H]3OC(=O)[C@H](Cc4cccc(Br)c4)C/C=C/C[C@@H](Cc4cccc(Br)c4)C(=O)O[C@H]3[C@@H](OC)O[C@@H]2CO)cc1`, for which the z-score in assay [1] is -0.868; in [2], -0.413 (inactive); in [3], -0.37 (inactive); in assay [5] it was 0.47 (inactive); in assay [6], 0.604 (inactive); in assay [7], 0.365 (inactive). The z-score was 0.855 (inactive) in [8]; -0.517 in assay [9]; -1.6 in assay [13]; -1.86 (inactive) in assay [14]; 0.0003 (inactive) in assay [15]; 0.0972 (inactive) in assay [16]. Also, the composite z-score in [4] is 0.732 (inactive); in assay [10], -0.555; in [11], 1.25 (inactive); in assay [12] it was 0.369.

As for `COc1cc(NN2C(C(O)c3cc(OC)c(OC)c(OC)c3)C=CC3C(=O)N(c4ccccc4)C(=O)C32)cc(OC)c1OC` (centres undefined), the z-score was -1.95 in assay [1]; 0.585 (inactive) in assay [2]; -1.19 (inactive) in assay [3]; 0.366 (inactive) in assay [5]; -0.147 (inactive) in assay [6]; -0.585 (inactive) in [7]. Besides, the z-score in [8] was -0.511 (inactive); in assay [9], -1.71; in assay [13], -0.732; in assay [14], -4.86 (inactive); in assay [15], 1.06 (inactive); in [16] it was 0.889 (inactive). Besides, the composite z-score in assay [4] is -1.42 (inactive); in assay [10] it was 0.074; in assay [11], 0.692 (inactive); in assay [12] it was 0.552.

With `O=C1C[C@@](C(=O)NCc2ccccc2)(c2ccc([N+](=O)[O-])cc2)[C@@H](c2ccc(CO)cc2I)N1CC12CC3CC(CC(C3)C1)C2`, the z-score in assay [1] was -1.28; in assay [2], -0.787 (inactive); in [3], -1.73 (inactive); in assay [5] it was 0.593 (inactive); in [6], -0.229 (inactive); in [7], 0.0207 (inactive). Also, the z-score in assay [8] was 0.348 (inactive); in [9] it was -2.62; in assay [13], -1.48; in [14] it was -2.19 (inactive); in assay [15] it was -0.114 (inactive); in [16] it was -0.147 (inactive). Also, the composite z-score is -0.0036 (inactive) in assay [4], -0.227 in [10], 0.239 (inactive) in [11] and 0.692 in assay [12].

For the molecule `C=C[C@@H](OC)[C@H](OC(=O)Nc1ccc(SC)cc1)c1ccc(OCCO)cc1`, the z-score is -0.8 in assay [1]; -0.88 (inactive) in assay [2]; -0.415 (inactive) in assay [3]; 0.838 (inactive) in [5]; 0.884 (inactive) in [6]; -0.967 (inactive) in assay [7]. The z-score in assay [8] is -1.5 (inactive); in assay [9] it was -0.306; in assay [13] it was 0.0419; in [14] it was -5.58 (inactive); in assay [15], -0.0838 (inactive); in assay [16], 0.168 (inactive). Also, the composite z-score in assay [4] was -0.915 (inactive); in [10] it was -0.0918; in [11], -0.302 (inactive); in assay [12], 0.709.

On to `C=CCNC(=O)[C@@H]1[C@H]2C(=O)O[C@H](c3ccccc3)[C@H](c3ccccc3)N2[C@H](c2ccc(OCCO)cc2)[C@@]12C(=O)N(C(=O)OCCOC)c1ccc(C#CCCO)cc12`, for which the z-score in [1] is 0.266; in [2] it was -0.153 (inactive); in [3] it was 0.423 (inactive); in assay [5], 2.16 (inactive); in assay [6], 1.55 (inactive); in assay [7] it was 0.756 (inactive). Also, the z-score was 0.298 (inactive) in assay [8]; 1.04 in assay [9]; -1.56 in [13]; -1.19 (inactive) in assay [14]; -0.604 (inactive) in [15]; -0.826 (inactive) in assay [16]. The composite z-score is -0.767 (inactive) in assay [4], -0.0161 in assay [10], 0.649 (inactive) in [11] and 0.69 in [12].

Source of the values: PubChem BioAssay.
